IL1B secr inh: inhibitors of inflammasome signaling (IL-1 beta secretion) | THP-1 LPS/ATP IL-1B secretion, AlphaLISA, 16 h; hits give low values | activity change, % at 57.5 µM | hit rate 4.7% among 360,000; in the data active means activity change below about -50%; inconclusive means mostly about -30% to -49%
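Secreted IL-1B measured by AlphaLISA bead assay after 16 h compound exposure of THP-1 cells; compounds (final up to 57.5 uM) added 1 h before LPS (250 ng/mL) and ATP (1.25 mM) stimulation; lower signal means less secretion.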
TDP1 cell CPT: growth inhibition of DT40 Tdp1-/-;hTDP1 cells with camptothecin (screen for TDP1 inhibitors). chicken DT40 Tdp1-/-;hTDP1 cells + 20 nM CPT, ATP luminescence, 48 h. Potency, µM (series often up to 46.2 µM), inactives show at the top dose activity change, negative = growth inhibition, most hits filed as inhibitors. hit rate 12% among 420,000; further: potency means the concentration at half of the fitted maximal effect; nearly all actives have a fitted effect of over 55% in size
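Cell growth measured by CellTiter-Glo luminescence after a minimum 48 h, 37 C compound exposure with 20 nM CPT in Tdp1-knockout DT40 cells stably expressing hTDP1, seeded 400/well; qHTS titration format.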
HT1080 IDH1KD tx: HT-1080 IDH1 knockdown cell toxicity (counter line); AID 686971; HT-1080 IDH1 knockdown viability, ATP luminescence, 48 h; Potency, µM (series often up to 46.1 µM), without a hit: at the highest dose activity, negative = toxicity, most hits filed as cytotoxic; hit rate 2% among 360,000;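 further: potency means the concentration at half of the fitted maximal effect; 0% = DMSO wells and -100% = cell-free medium wells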
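Viability of IDH1-knockdown HT-1080 fibrosarcoma cells was assessed by CellTiter-Glo after 48 h at 37 °C with titrated compound; concentration-effect curves were classified by fit quality and response size.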
TDP1 cell noCPT: qHTS for Inhibitors of human tyrosyl-DNA phosphodiesterase 1 (TDP1): qHTS in cells in absence of CPT. DT40 Tdp1-/- hTDP1 cells, no CPT, ATP luminescence, 48 h. Potency, µM (doses to about 46.2 µM), for inactives: at the highest dose activity change, negative = growth inhibition, hits mostly inhibitors. hit rate 15% among 420,000. AID 686978, 2013; further: potency means the concentration at half of the fitted maximal effect; nearly all actives have a fitted effect of over 55% in size
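Chicken DT40 Tdp1-/- cells complemented with human TDP1, screened without camptothecin (DMSO vehicle only), 400 cells/well. Compounds pin-transferred, cells incubated at 37 °C for at least 48 hr. Growth read as ATP-dependent luminescence (CellTiter-Glo, 30 min at RT).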
HT1080NT lethal: kills 2HG-producing HT-1080-NT fibrosarcoma cells | HT-1080-NT fibrosarcoma viability, CellTiter-Glo ATP luminescence, 48 h | Potency, µM (series often up to 46.1 µM), without a hit: at the top dose activity, negative = less viability, actives largely listed as cytotoxic | hit rate 1.6% among 360,000 | AID 686970;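 further: NT is the 2HG producing partner of a matched IDH1 knockdown line; potency means the concentration at half of the fitted maximal effect; 0% = DMSO-treated cells and -100% = media-only wells without cells; nearly all actives have a fitted effect of over 55% in size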
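Luminescent CellTiter-Glo readout after 48 hours of compound exposure at 37 degrees C defined viability of HT-1080-NT cells. Activity was normalized to DMSO wells and cell-free media wells; concentration-response curves were fitted and assigned curve classes.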
* hit, by the source's call; ? = inconclusive; . = no result shown; [ ] = dose if it differs, or a comment. Most compounds without a hit are left out; they make up all but 19% or so of the library. Unless noted, the call rests on the fitted dose curve; in most records, active means well fitted curve in the direction sought with a large enough effect; inconclusive means small, poorly fitted or top-dose-only effect, or another doubt; inactive means no such curve, though single readings can be large; an effect the other way counts as inactive or inconclusive. Unless noted, on the % scale 0 is the no-effect control and ±100 the full control effect.

SMILES	IL1B secr inh	TDP1 cell CPT	HT1080 IDH1KD tx	TDP1 cell noCPT	HT1080NT lethal
CC(=O)Nc1cccc(NC(=O)c2cc3c(=O)n4cccc(C)c4nc3n2C)c1	.	-29%	.	?	.
O=C(NCCc1cccc(Cl)c1)c1ccc2c(c1)OCO2	-1	-16%	-5%	-19%	-6%
O=C(CCN1C(=O)c2ccccc2C1=O)c1cnc[nH]1	-15	-11%	?	3%	-1%
COc1ccc(N(C)C2=NS(=O)(=O)c3ccccc32)cc1	44	3.7µM*	23µM*	2.6µM*	12µM*
O=C(NCCC(=O)N1CCN(S(=O)(=O)c2ccccc2F)CC1)Nc1ccccc1	2	-2%	19%	6%	2%
COCCCNCCCOc1ccc(C(C)(C)c2ccccc2)cc1	?	?	4%	18µM*	-9%
COc1ccc(-c2nc3sc(CCNC(=O)c4ccco4)c(C)n3n2)cc1	.	?	.	13µM*	.
Cc1cc(C)n(-c2ccc(C(=O)NCC(c3ccco3)N3CCCC3)cc2)n1 (stereo not drawn)	21	?	-2%	-6%	-6%[9.24 µM]
COc1ccccc1C(=O)NC(CCSC)C(=O)NNC(=O)c1ccc(F)cc1 (stereo not drawn)	-8	-28%	-1%	-23%	-8%
CC(=O)Nc1cccc(C(=O)NC2CCCc3c2cnn3-c2ccc(C(C)(C)C)cc2)c1 (stereo not drawn)	57	?	?	?	-26%
CCOc1ccc(CCN2C(=S)N([C@@H](Cc3ccc(O)cc3)CN3CCC[C@@H]3CN3C(=S)NC[C@@H]3Cc3ccc(O)cc3)C[C@@H]2Cc2ccc(O)cc2)cc1	-57*	?	21µM*	?	26µM*
CCOc1ccc(C(=O)COC(=O)Cc2n[nH]c(=O)c3ccccc23)cc1	38	0.92µM*	5.2µM*	0.73µM*	6.5µM*
Cc1ccc(S(=O)(=O)N2CCOC2CNC(=O)C(=O)NCc2cccnc2)cc1 (stereo not drawn)	4	2%	7%	1%	0%
Cn1cccc1C(=O)N1CCC2(CC1)CCN(C(c1ccccc1)c1ccccc1)CC2	.	?	.	15µM*	.
CCOC(=O)c1sc(NC(=O)CCN2C(=O)C3CCCCC3C2=O)cc1C (stereo not drawn)	?	-4%	0%	10%	-12%[9.24 µM]
Cc1cccc(C(=O)Nc2ccc(C(=O)/C=C/c3cccnc3)cc2)c1	-78*	5.2µM*	18µM*	4.6µM*	?
Cc1ccc(Cc2c(-c3ccc(C#N)cc3)nc3ccc(Cl)cn23)cc1	-10	-24%	4%	?	15%
CCc1ccc(C(=O)OCC(=O)c2c(N)n(CC(C)C)c(=O)n(C)c2=O)cc1	-7	?	-12%	?	?
C/C(=N\NC(=S)Nc1cc(S(=O)(=O)N2CCOCC2)ccc1Cl)c1ccccc1F	0	3.3µM*	?	2.3µM*	-17%
Cc1ccc(C(=O)Nc2cc(-c3ccn[nH]3)c(C)n(N)c2=O)cc1	9	14%	-3%	-22%	-2%
Cc1ccc(NC(=O)c2cc3ccccc3o2)nc1	-96*	0%	-16%	5%	-20%
NCC(=O)Nc1ccc(Cl)cc1C(=O)c1ccc[nH]1	5	0.16µM*	-26%	0.12µM*	-11%
CC1CCN(CCCCOc2ccccc2F)CC1	-6	?	13%	15µM*	16%
Cc1nc(NC(=O)C2CC2)sc1C(=O)Nc1ccccc1Cl	-10	?	-14%	?	2%
Cc1ccc(OCc2cc(C(=O)N(C)CCc3nc4ccccc4[nH]3)no2)cc1C	9	15µM*	-10%	21µM*	?
SMILES	IL1B secr inh	TDP1 cell CPT	HT1080 IDH1KD tx	TDP1 cell noCPT	HT1080NT lethal
CC(=O)c1ccc(NC(=O)C(C)OC(=O)c2ccc(Br)o2)cc1 (stereo not drawn)	-6	?	-3%	?	-3%
N#Cc1ccccc1OCC(=O)Nc1ccc2c(c1)OCO2	?	-4%	24%	-21%	16%
Cc1ccccc1Nc1nc(N)nc(COC(=O)CC2CC3CCC2C3)n1 (stereo not drawn)	0	?	-1%	?	-1%
Cc1ccc(Nc2nc(N)nc(N)c2N=O)cc1C	-14	?	-9%	?	-2%
O=[N+]([O-])c1ccc(N2CCN(Cc3ccccc3)CC2)c(S(=O)(=O)N2CCOCC2)c1	-3	-12%	-8%	?	-3%
CC(C)CC1C(=O)N(Cc2cn(Cc3ccco3)nn2)CCS(=O)(=O)N1Cc1ccc(-c2cccc(CO)c2)cc1 (stereo not drawn)	-10	?	-7%	16µM*	-5%
CCC(=O)N1CCc2cc(S(=O)(=O)CCC(=O)Nc3ccc(Cl)c(C(F)(F)F)c3)ccc21	.	16µM*	.	8.2µM*	.
O=C(CCCCCn1c(=S)[nH]c2ccc(N3CCOCC3)cc2c1=O)NCc1cccc(Cl)c1	45	-21%	-10%	-24%	3%
COCc1cc(/C=N\NC(=O)COc2ccccc2)ccc1OC	8	-2%	14%	-23%	8%
c1ccc(COn2c(-c3ccccc3)nc3c2CCc2nonc2-3)cc1	2	?	-16%	26µM*	2%
CCOC(=O)c1sc2nc(-c3ccco3)c3c(c2c1N)CC(C)(C)OC3	-53*	21µM*	-11%	21µM*	0%
Cc1c(-c2ccc(Cl)cc2)c(=O)oc2c(CN3CCOCC3)c(O)ccc12	.	?	.	21µM*	.
c1ccc(OCc2nn3c(Cn4nnc5ccccc54)nnc3s2)cc1	-5	16µM*	-8%	21µM*	-4%
CCCCNc1c(-c2ccc(SC3CCCCC3)cc2)nc2cnccn12	-13	15µM*	?	?	?
CCc1ccc(S(=O)(=O)c2cn(C)c3cc(F)c(F)cc3c2=O)cc1	.	-23%	.	?	.
Cc1cccc(N2CCN(C(=O)Cn3ncc4c([nH]c5ccccc54)c3=O)CC2C)c1 (stereo not drawn)	.	?	.	15µM*	.
CCOC(=O)c1c(NC(C)=O)sc2c1C1CCN2CC1	-12	?	3%	?	4%
CC(=O)NCCNc1ncnc2ccc(-c3ccccc3Cl)cc12	.	-9%	.	?	.
CCOc1ccc(S(=O)(=O)N(CC(=O)NC2CCCCC2C)Cc2ccco2)cc1 (stereo not drawn)	?	15µM*	-5%	26µM*	1%
COc1ccccc1OCCN(C#N)c1nc(N(C)C)nc(N(C)C)n1	-77*	21µM*	2%	?	5%

Bioassay records: PubChem, National Center for Advancing Translational Sciences (NCATS)
